Laboratory results as given in PubChem BioAssay AID2284155 (EPA ToxCast).
Activity calls are given as the source filed them. How the source made its calls: active means hit-call score of the fitted dose curve at least 0.9, where 1 is the maximum; inactive means score below 0.9.

These compounds were tested against human Muscarinic Acetylcholine Receptor M4 Antagonism, conducted at France lab site, CHRM4 (gene 1132) (UniProt P08173) (assay: ERF_FR_GPCR_hCHRM4: Eurofins (ERF) G Protein-Coupled Receptor (GPCR) Radioligand Binding LeadHunter Assay for human Muscarinic Acetylcholine Receptor M4 Antagonism, conducted at France lab site).
Method: ERF_FR_GPCR_hCHRM4 is a biochemical, single-readout assay that uses extracted gene-proteins in a cell-free assay. Measurements were taken 1 hour after chemical dosing in a 96-well plate. See M4 Human Acetylcholine (Muscarinic) GPCR Binding (Antagonist Radioligand) Assay, Cerep.ERF_FR_GPCR_hCHRM4 is an assay component calculated from the ERF_FR_GPCR_hCHRM4 assay. It is designed to measure radioligand binding using a type of binding reporter as detected by scintillation counting with radiometry technology.Data from the assay component ERF_FR_GPCR_hCHRM4 was analyzed at the assay endpoint, ERF_FR_GPCR_hCHRM4, in the positive analysis fitting direction relative to DMSO as the negative control and baseline of activity. Using a type of binding reporter, loss-of-signal activity can be used to understand changes in binding as they relate to gene CHRM4. To generalize the intended target to other relatable targets, this assay endpoint is annotated to the gpcr intended target family, where the subfamily is acetylcholine (Muscarinic).
Human cells are incubated for 60 minutes at room temprature with [3H]4-DAMP ligand (0.2 nM) and 4-Damp methiodide as control inhibitor.Test Sample Requirements: Minimum for 1) Screen: 60 ul of 10 mM stock -OR- 1 mg (pre-weighed) for 10 uM final testing. 2) Dose Response: 90 ul of 10 mM stock -OR- 1 mg (pre-weighed) for a top concentration at 10 uM.

Chain of human Muscarinic Acetylcholine Receptor M4 Antagonism, conducted at France lab site, CHRM4 (gene 1132) (P08173 whole entry, looked up): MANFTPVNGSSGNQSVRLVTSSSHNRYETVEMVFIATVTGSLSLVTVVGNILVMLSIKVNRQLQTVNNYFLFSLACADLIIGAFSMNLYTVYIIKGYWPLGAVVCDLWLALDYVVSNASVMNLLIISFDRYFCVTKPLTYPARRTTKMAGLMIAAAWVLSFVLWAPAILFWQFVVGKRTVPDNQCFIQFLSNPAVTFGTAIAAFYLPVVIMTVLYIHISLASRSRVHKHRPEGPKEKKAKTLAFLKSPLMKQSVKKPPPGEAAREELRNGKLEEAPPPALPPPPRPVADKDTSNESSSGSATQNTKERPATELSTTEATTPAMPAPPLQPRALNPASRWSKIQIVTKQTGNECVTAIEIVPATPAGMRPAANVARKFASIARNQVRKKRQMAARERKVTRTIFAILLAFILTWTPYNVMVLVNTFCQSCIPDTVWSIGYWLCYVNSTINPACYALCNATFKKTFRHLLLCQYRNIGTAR

Compound | AC50
O=C(/C=C/c1ccc(O)cc1)CC(=O)/C=C/c1ccc(O)cc1 | 9.09 µM (active)
